The test system of one experiment is SGK2. The note with it: concentration: 1 μM,replicates: in singlicate; n = 1.
Consider `COc1cccc(C2=C(Nc3cccc(Cl)c3)C(=O)NC2=O)c1` [SB-341556], for which the “%Inh” value worked out at 0%.
With `CCn1c(-c2nonc2N)nc2cncc(CNC3CCNCC3)c21.Cl` [SB-747651], the “%Inh” value is 7%.
The same measure, in the same setting: under `Cn1ccc2ncnc(Oc3ccc(NC(=O)Nc4cncc(C(F)(F)F)c4)c(Cl)c3)c21` stands 0%; under `CN(c1ccccc1CNc1nc(Nc2ccc3c(c2)CC(=O)N3)ncc1C(F)(F)F)S(C)(=O)=O`, 0%.
On to `COc1cccc(CNC(=O)NC2CCN(c3ccnc(Nc4cc(OC)c(OC)c(OC)c4)n3)C2)c1` (centres unmarked) [GSK1379765], for which the “%Inh” value is 4%.
Still for that read-out and setting: under `COc1cc(Nc2nccc(N3CCC(NC(=O)c4cccc(C#N)c4)C3)n2)cc(OC)c1OC` (centres unmarked) [GSK1379751] stands 2%; under `COc1cc2nccc(Nc3ccc(Oc4ccccc4)cc3)c2cc1OC.Cl` [GI261656], 0%; under `O=C(Nc1cccc(C(F)(F)F)c1)c1cccc(Oc2ccc3nccn3n2)c1`, 15%.
With `Nc1nccc(-c2ccc3c(N)n[nH]c3c2)n1` [GSK1034945], the “%Inh” value was determined as 4%.
Same read-out and setting: under `C[C@@H](Oc1cc(-n2cnc3cc(-c4cnn(C)c4)ccc32)sc1C(N)=O)c1ccccc1Cl` [GSK580432] stands 5%; under `CCNCC(Cc1ccccc1)NC(=O)c1cc(Br)c(-c2ccnc3[nH]ccc23)s1.Cl.Cl` (centres unmarked) [GSK1383280], 9%.
Same read-out and setting: under `O=C(Nc1ccc(Oc2ccc3nc(NC(=O)C4CC4)cn3n2)c(F)c1)c1cccn(-c2ccccc2)c1=O` stands 0%; under `N#Cc1cccc(C(=O)NC2CCN(c3ccnc(Nc4ccc(F)cc4)n3)C2)c1` (centres unmarked) [GSK1379708], 5%.
For the compound `CSc1nccc(-c2c(-c3ccc(F)cc3)ncn2CCCN2CCOCC2)n1.Cl` [SB-217146], the “%Inh” value was 0%.
`COc1cccc(OC)c1C(=O)Nc1cccc(-c2nn3ccccc3c2-c2ccnc(Nc3cccc(F)c3)n2)c1` [GSK361065]: the “%Inh” value came out at 26%.
Still for that read-out and setting: as for `O=C(NOCC1CC1)c1cc(Br)c(F)c(F)c1Nc1ccc(I)cc1Cl`, the figure is 0%; as for `Cc1ccc(CC(=O)N2CCc3cc(-c4cn(C)c5ncnc(N)c45)ccc32)cc1` [GSK2634758], 0%.
The same measure, in the same setting: under `CC(C)c1nc(-c2cccc(NS(=O)(=O)c3ccccc3)c2)c(-c2ccnc(Nc3ccc4c(c3)CN(C)CC4)n2)s1` [GSK1649598] stands 35%.
On the same count and under the same terms, as for `Cc1ccc(C(=O)Nc2ccc(Oc3ccc4nc(NC(=O)C5CC5)cn4c3)c(F)c2)c(=O)n1-c1ccccc1`, the figure is 0%; as for `c1ccc(Oc2ccc(Nc3ccnc4ccc(-c5ccccn5)cc34)cc2)cc1` [GW407034], 0%; as for `O=C(Nc1n[nH]c2cc(-c3ccco3)ccc12)C1CC1` [SB-737447], 30%.
Turning to `C[C@@H]1CNc2c(sc3ccc4nc(-c5ccc(O)cc5)ccc4c23)C(=O)N1`, the “%Inh” value amounted to 8%.
Take `CCn1c(-c2nonc2N)nc2cncc(Br)c21` [SB-738004]: the “%Inh” value was 0%.
Regarding `CS(=O)c1ccc(-c2coc3ccc(-c4n[nH]c(=O)o4)cc23)cc1` (centres unmarked), the “%Inh” value is 12%.
In the case of `CN1CCN(CCCNc2nccc(-c3c(-c4ccc(F)cc4)nn4cc(C(N)=O)ccc34)n2)CC1` [GW622475], the “%Inh” value was found to be 0%.
Same read-out and setting: under `CC(C(=O)NC1CCN(c2ccnc(Nc3ccc(F)cc3)n2)C1)c1ccc(Cl)cc1` (centres unmarked) [GSK1379713] stands 0%; under `CC(=O)c1c(-c2ccncc2)[nH]c(-c2ccncc2)c1C` [GW493036], 11%.
Still for that read-out and setting: as for `CS(=O)(=O)c1cccc(CNc2nc(Nc3ccc4c(c3)[C@@H]3C[C@@H]4CNC3=O)ncc2C(F)(F)F)c1`, the figure is 0%; as for `FC(F)(F)c1cc(Br)cc(Nc2nccc(-c3cnn4ncccc34)n2)c1` [GW810578], 0%.
Same read-out and setting: under `CC(=O)Nc1ccc(-c2cc3ncnc(SCC(=O)O)c3s2)cc1` stands 0%; under `NC(=O)Nc1sc(-c2ccc(F)cc2)cc1C(N)=O` [GW789449], 10%.
Regarding `CN(c1cccc(CNc2nc(Nc3ccc4c(c3)CC(=O)N4)ncc2C(F)(F)F)c1)S(C)(=O)=O`, the “%Inh” value is reported as 0%.
The same measure, in the same setting: under `COC(=O)Nc1nc2cc(Oc3ccc(NC(=O)Nc4cc(C(F)(F)F)ccc4Cl)cc3)ccc2[nH]1.Cl` [GW697465] stands 0%.
On the same count and under the same terms, as for `COc1ccc(Nc2nccc(N3CCC(NC(=O)c4cccc(C#N)c4)C3)n2)cc1` (centres unmarked) [GSK1379730], the figure is 0%; as for `Cc1ccc(Nc2ccnc(Nc3ccc4c(c3)CS(=O)(=O)C4)n2)cc1O.Cl` [GW579362], 0%; as for `Cl.Cl.NC[C@H](CC1CCCCC1)NC(=O)c1ccc(-c2ccnc3[nH]ccc23)s1` [GSK1581428], 79%.
`Cc1n[nH]c2cc(Nc3ccnc(Nc4cccc(CN5CCOCC5)c4)n3)ccc12` [GW682569]: the “%Inh” value worked out at 0%.

The test system of the next experiment is SGK3. Particulars: concentration: 1 μM,replicates: in singlicate; n = 1.
For the compound `COc1cccc(C2=C(Nc3cccc(Cl)c3)C(=O)NC2=O)c1` [SB-341556], the “%Inh” value came to 9%.
On the same count and under the same terms, under `CCn1c(-c2nonc2N)nc2cncc(CNC3CCNCC3)c21.Cl` [SB-747651] stands 43%; under `Cn1ccc2ncnc(Oc3ccc(NC(=O)Nc4cncc(C(F)(F)F)c4)c(Cl)c3)c21`, 0%.
`CN(c1ccccc1CNc1nc(Nc2ccc3c(c2)CC(=O)N3)ncc1C(F)(F)F)S(C)(=O)=O`: the “%Inh” value is 32%.
On the same count and under the same terms, under `COc1cccc(CNC(=O)NC2CCN(c3ccnc(Nc4cc(OC)c(OC)c(OC)c4)n3)C2)c1` (centres unmarked) [GSK1379765] stands 2%.
`COc1cc(Nc2nccc(N3CCC(NC(=O)c4cccc(C#N)c4)C3)n2)cc(OC)c1OC` (centres unmarked) [GSK1379751]: the “%Inh” value is 0%.
With `COc1cc2nccc(Nc3ccc(Oc4ccccc4)cc3)c2cc1OC.Cl` [GI261656], the “%Inh” value came out at 0%.
As to `O=C(Nc1cccc(C(F)(F)F)c1)c1cccc(Oc2ccc3nccn3n2)c1`, the “%Inh” value was 14%.
Still for that read-out and setting: as for `Nc1nccc(-c2ccc3c(N)n[nH]c3c2)n1` [GSK1034945], the figure is 24%; as for `C[C@@H](Oc1cc(-n2cnc3cc(-c4cnn(C)c4)ccc32)sc1C(N)=O)c1ccccc1Cl` [GSK580432], 0%; as for `CCNCC(Cc1ccccc1)NC(=O)c1cc(Br)c(-c2ccnc3[nH]ccc23)s1.Cl.Cl` (centres unmarked) [GSK1383280], 82%.
In the case of `O=C(Nc1ccc(Oc2ccc3nc(NC(=O)C4CC4)cn3n2)c(F)c1)c1cccn(-c2ccccc2)c1=O`, the “%Inh” value worked out at 0%.
Still for that read-out and setting: under `N#Cc1cccc(C(=O)NC2CCN(c3ccnc(Nc4ccc(F)cc4)n3)C2)c1` (centres unmarked) [GSK1379708] stands 0%; under `CSc1nccc(-c2c(-c3ccc(F)cc3)ncn2CCCN2CCOCC2)n1.Cl` [SB-217146], 13%; under `COc1cccc(OC)c1C(=O)Nc1cccc(-c2nn3ccccc3c2-c2ccnc(Nc3cccc(F)c3)n2)c1` [GSK361065], 65%.
Turning to `O=C(NOCC1CC1)c1cc(Br)c(F)c(F)c1Nc1ccc(I)cc1Cl`, the “%Inh” value came to 0%.
As for `Cc1ccc(CC(=O)N2CCc3cc(-c4cn(C)c5ncnc(N)c45)ccc32)cc1` [GSK2634758], the “%Inh” value worked out at 4%.
Same read-out and setting: as for `CC(C)c1nc(-c2cccc(NS(=O)(=O)c3ccccc3)c2)c(-c2ccnc(Nc3ccc4c(c3)CN(C)CC4)n2)s1` [GSK1649598], the figure is 53%; as for `Cc1ccc(C(=O)Nc2ccc(Oc3ccc4nc(NC(=O)C5CC5)cn4c3)c(F)c2)c(=O)n1-c1ccccc1`, 0%.
Consider `c1ccc(Oc2ccc(Nc3ccnc4ccc(-c5ccccn5)cc34)cc2)cc1` [GW407034], for which the “%Inh” value was 0%.
The same measure, in the same setting: as for `O=C(Nc1n[nH]c2cc(-c3ccco3)ccc12)C1CC1` [SB-737447], the figure is 34%; as for `C[C@@H]1CNc2c(sc3ccc4nc(-c5ccc(O)cc5)ccc4c23)C(=O)N1`, 24%; as for `CCn1c(-c2nonc2N)nc2cncc(Br)c21` [SB-738004], 66%.
In the case of `CS(=O)c1ccc(-c2coc3ccc(-c4n[nH]c(=O)o4)cc23)cc1` (centres unmarked), the “%Inh” value is 15%.
Turning to `CN1CCN(CCCNc2nccc(-c3c(-c4ccc(F)cc4)nn4cc(C(N)=O)ccc34)n2)CC1` [GW622475], the “%Inh” value is listed as 8%.
Turning to `CC(C(=O)NC1CCN(c2ccnc(Nc3ccc(F)cc3)n2)C1)c1ccc(Cl)cc1` (centres unmarked) [GSK1379713], the “%Inh” value is 0%.
On the same count and under the same terms, under `CC(=O)c1c(-c2ccncc2)[nH]c(-c2ccncc2)c1C` [GW493036] stands 9%; under `CS(=O)(=O)c1cccc(CNc2nc(Nc3ccc4c(c3)[C@@H]3C[C@@H]4CNC3=O)ncc2C(F)(F)F)c1`, 25%.
With `FC(F)(F)c1cc(Br)cc(Nc2nccc(-c3cnn4ncccc34)n2)c1` [GW810578], the “%Inh” value is 17%.
Still for that read-out and setting: under `CC(=O)Nc1ccc(-c2cc3ncnc(SCC(=O)O)c3s2)cc1` stands 39%.
Still for that read-out and setting: as for `NC(=O)Nc1sc(-c2ccc(F)cc2)cc1C(N)=O` [GW789449], the figure is 31%; as for `CN(c1cccc(CNc2nc(Nc3ccc4c(c3)CC(=O)N4)ncc2C(F)(F)F)c1)S(C)(=O)=O`, 2%.
`COC(=O)Nc1nc2cc(Oc3ccc(NC(=O)Nc4cc(C(F)(F)F)ccc4Cl)cc3)ccc2[nH]1.Cl` [GW697465]: the “%Inh” value was found to be 0%.
For the compound `COc1ccc(Nc2nccc(N3CCC(NC(=O)c4cccc(C#N)c4)C3)n2)cc1` (centres unmarked) [GSK1379730], the “%Inh” value is on record as 0%.
As for `Cc1ccc(Nc2ccnc(Nc3ccc4c(c3)CS(=O)(=O)C4)n2)cc1O.Cl` [GW579362], the “%Inh” value is given as 9%.
With `Cl.Cl.NC[C@H](CC1CCCCC1)NC(=O)c1ccc(-c2ccnc3[nH]ccc23)s1` [GSK1581428], the “%Inh” value is on record as 92.9%.
For the compound `Cc1n[nH]c2cc(Nc3ccnc(Nc4cccc(CN5CCOCC5)c4)n3)ccc12` [GW682569], the “%Inh” value was found to be 17%.

The values above are taken from article PMC5540273 (PLoS ONE, 2017).
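Note: KINOMEscan kinase panel screen.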
